The supplement of paper PMC11219838
Values without a mark were called inactive.

Experiments:
Conditions in all cases: 60 µM; 5 days; temperature: 20 °C
Meloidogyne hapla J2 = assay: proportion of mobile M. hapla J2 relative to DMSO control (fraction of DMSO control); higher = more viable, less nematicidal, active = 0.7 or less
How it was run: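 About 25 M. hapla J2 were placed in each well of a 96-well plate in distilled water, and compound was pinned in to a final 60 µM with 0.6% v/v DMSO. The sealed plates were shaken at 200 rpm at 20 °C for 5 days, after which 2 µL of 1 M NaOH went into each well. Mobility was then scored under the microscope and divided by the mean value from DMSO-only wells on the same plate. Each plate held eight such DMSO wells, and two biological replicates were averaged.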

[1] = tested on: Caenorhabditis elegans dauer (daf-2(e1370)); assay: proportion of mobile C. elegans dauer larvae relative to DMSO control (fraction of DMSO control); higher = more viable, less nematicidal, active = 0.63 or less; extreme values may be limits of the assay
How it was run: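 The proportion of mobile worms, relative to DMSO wells, was scored by dissection microscope and averaged over two biological replicates. Worms were C. elegans dauers, about 20 per well in liquid NGM in 96-well plates, generated from synchronized larvae on MYOB plates with E. coli OP50 at 25 °C for 48 h. They were treated with compound pinned to 60 µM final (0.6% v/v DMSO) and kept in sealed plates shaken at 200 rpm for 5 days at 20 °C.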

Ditylenchus dipsaci = assay: proportion of mobile D. dipsaci (mixed stage) relative to DMSO control (fraction of DMSO control); higher = more viable, less nematicidal, active = 0.86 or less; extreme values may be limits of the assay
How it was run: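 Ditylenchus dipsaci nematodes were cultured on pea plants in Gamborg B-5 agar, then extracted into water through a filter funnel, and roughly 20 worms in distilled water were placed in each well of a 96-well plate. Compound was pinned in to a final concentration of 60 µM (0.6% v/v DMSO), and the sealed plates were shaken at 200 rpm for 5 days at 20 °C. Mobile worms were counted under the microscope after 2 µL of 1 M NaOH was added. Mobility is given relative to DMSO controls as the mean of two biological replicates.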

| SMILES | proportion of mobile M. hapla J2 (Meloidogyne hapla J2) | proportion of mobile C. elegans dauer larvae [1] | proportion of mobile D. dipsaci (Ditylenchus dipsaci) |
| --- | --- | --- | --- |
| CCOc1ccccc1-c1nc(-c2ccc(F)cc2)no1 | 1.06 | 1 | 1 |
| COc1ccc(Cl)cc1-c1noc(-c2ccccc2)n1 | 1.02 | 1 | 1 |
| COc1ccccc1NC(=O)CSc1nnc(-c2ccccc2)o1 | 1.04 | 1 | 1 |
| COc1nc(-c2ccccc2)ccc1-c1noc(-c2ccccc2Cl)n1 | 0.989 | 1 | 1 |
| COc1ccccc1NC(=O)c1ccccc1-c1nc(-c2ccccc2F)no1 | 1.02 | 1 | 1 |
| c1ccc(-c2nnc(SCc3nc4ccccc4[nH]3)o2)cc1 | 1.04 | 1 | 1 |
| Cc1cc(OCc2nc(-c3ccncc3)no2)ccc1Br | 1.05 | 1 | 1 |
| COc1ccccc1-c1nnc(SCc2ccc(C#N)cc2)o1 | 0.897 | 1 | 1 |
| COc1ccc(-c2noc(C3CCCCC3)n2)cc1 | 0.927 | 0.779 | 1 |
| Cc1ccc(-c2nc(-c3ccc(F)cc3)no2)cc1 | 1.04 | 0 (active) | 0.708 (active) |
| COc1ccc(-c2noc(COc3ccc(Cl)cc3C)n2)cc1 | 0.94 | 1 | 1 |
| N#Cc1ccc(CSc2nnc(-c3ccccc3)o2)cc1 | 0.798 | 1 | 1 |
| c1ccc(CSc2nnc(-c3cccnc3)o2)cc1 | 0.391 (active) | 1 | 1 |
| COc1ccccc1-c1nc(-c2ccccc2Cl)no1 | 0.899 | 1 | 1 |
| O=C(c1ccccc1-c1nc(-c2ccccc2)no1)N1CCCCC1 | 1.06 | 1 | 1 |
| CCCCCOC(=O)CSc1nnc(-c2ccc(Cl)cc2Cl)o1 | 0.737 | 1 | 1 |
| O=C(CSc1nnc(-c2ccccc2Cl)o1)Nc1ccccn1 | 0.946 | 1 | 1 |

| SMILES | proportion of mobile M. hapla J2 (Meloidogyne hapla J2) | proportion of mobile C. elegans dauer larvae [1] | proportion of mobile D. dipsaci (Ditylenchus dipsaci) |
| --- | --- | --- | --- |
| Cc1ccc(C(=O)Nc2ccccc2-c2nc(-c3cccnc3)no2)cc1C | 0.962 | 1 | 1 |
| O=C(CSc1nnc(-c2ccco2)o1)Nc1cc(Cl)ccc1Cl | 1.01 | 1 | 1 |
| Cc1ccc(NC(=O)CSc2nnc(-c3ccco3)o2)cc1Br | 1.03 | 1 | 1 |
| c1ccc(CSc2nnc(-c3ccccc3)o2)cc1 | 1.04 | 1 | 0.864 |
| O=C(CSc1nnc(-c2ccccc2)o1)Nc1ccccc1F | 0.85 | 1 | 1 |
| Cc1cccc(-c2noc(-c3ccc(Cl)cc3)n2)c1 | 1.05 | 1 | 1 |
| COc1nc(C)ccc1-c1noc(-c2ccccc2C)n1 | 0.668 (active) | 1 | 1 |
| COc1nc(C)ccc1-c1noc(-c2ccc(Cl)cc2)n1 | 0.832 | 1 | 1 |
| COc1ccccc1-c1nnc(SCc2ccccc2C#N)o1 | 0.94 | 1 | 1 |
| O=C(CSc1nnc(-c2ccc(Cl)cc2Cl)o1)N1CCCCC1 | 0.934 | 1 | 1 |
| CCn1cc(C(=O)CSc2nnc(-c3ccccc3)o2)c2ccccc21 | 0.987 | 1 | 1 |
| Cc1cccc(-c2nnc(SCC(=O)Nc3ccccc3F)o2)c1 | 0.753 | 1 | 1 |
| Cc1ccc(-c2nc(-c3ccccc3)no2)cc1Cl | 0.996 | 1 | 1 |
| COc1ccccc1-c1nnc(SCc2ccc(F)cc2)o1 | 0.329 (active) | 1 | 1 |
| O=C(CSc1nnc(-c2ccco2)o1)c1ccccc1 | 0.974 | 1 | 1 |
| Ic1ccc(OCc2nc(-c3ccncc3)no2)cc1 | 1.01 | 1 | 1 |
| Clc1ccc(OCc2nc(-c3ccccc3)no2)cc1 | 1.04 | 1 | 1 |
